Data published in PubChem BioAssay.
Activity calls are given as the source filed them.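 Rule for the calls, unless noted: active = inhibition above 20% together with a positive visual image hit; inconclusive = visual image hit but inhibition not above 20%; inactive = no visual image hit.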

Key:
[1] = inhibitors of TNFa-induced NFkB p65 translocation, primary screen, imaging, HUVEC, MLSMR starter and 10KST1 sets (AID 438); details: HUVEC TNFa-induced p65 nuclear translocation; cell count: measured here: nuclei count (cytotoxicity indicator), at 2.08 µM; inhibition: at 2 µM, stronger effect = higher value, 0% TNFa-plus-vehicle, 100% no-TNFa wells;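 note: compound added about 3h40 before a 20 min TNFalpha stimulation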;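 for inhibition: signal is the nuclear over cytoplasmic p65 intensity ratio per well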
[2] = reduction of polyQ htt aggregates in cells – imaging, exon1htt(103Q)mCFP cells, high-content imaging, primary screen (AID 483;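 active = visual image review flags a hit and inhibition of aggregation exceeds 20%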;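 note: compound exposure lasted 3 days before fixation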;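 for nuclei count: percent of the per-plate median nuclei count of sample wells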); details: exon1htt(103Q)mCFP cell line, aggregate imaging, at 2 µM; inhibition of aggregation: stronger effect = higher value; nuclei count: measured here: cell count, toxicity
[3] = endothelial E-selectin expression blockers – imaging, HUVEC, immunofluorescence, MLSMR starter and 10KST1 sets, primary screen (AID 487;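 active = visually confirmed hit in the image check and inhibition above 20%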;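 for inhibition: signal is fraction of cell area covered by stained E-selectin grains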;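 for nuclei count: 100% = median nuclei count of all wells on the same plate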); details: HUVEC TNFalpha-induced E-selectin immunofluorescence imaging, at 2 µM; inhibition: stronger effect = higher value; nuclei count: measured here: cell number, toxicity
[4] = biological target: Voltage-gated potassium channel subunit beta-2 (Rattus norvegicus) (UniProt P62483); assay: inhibitors of rat Kvbeta2 reductase activity – biochemical, NADPH fluorescence, primary screen (AID 622;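 active = fluorescence slope higher than the sample average by over 3 SD, cut at about -0.22 in these data, passing the limit was not always enough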;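 note: slope of raw intensity against log time taken from 70 to 1610 s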); details: recombinant KvBeta, 4-cyanobenzaldehyde reduction, at 10 µM, stronger effect = higher value
Chain of Voltage-gated potassium channel subunit beta-2 (Rattus norvegicus) (P62483 whole entry, looked up): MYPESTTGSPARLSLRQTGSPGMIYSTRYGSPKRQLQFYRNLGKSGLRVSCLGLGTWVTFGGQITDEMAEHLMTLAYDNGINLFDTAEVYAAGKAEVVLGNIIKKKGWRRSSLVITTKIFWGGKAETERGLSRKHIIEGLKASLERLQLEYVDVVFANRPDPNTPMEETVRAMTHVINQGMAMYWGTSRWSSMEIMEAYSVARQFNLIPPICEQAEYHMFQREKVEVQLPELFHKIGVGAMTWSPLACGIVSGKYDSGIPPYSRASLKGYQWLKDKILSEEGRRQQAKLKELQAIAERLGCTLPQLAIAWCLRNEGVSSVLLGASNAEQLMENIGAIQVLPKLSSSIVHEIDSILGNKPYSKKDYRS

[5] = biological target: Voltage-gated potassium channel subunit beta-2 (Rattus norvegicus) (UniProt P62483); assay: enhancers of rat Kvbeta2 NADPH turnover – biochemical, NADPH fluorescence, primary screen (AID 623;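 active = NADPH fluorescence slope more negative than the mean of all samples by about 3 SD, 99.7% confidence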;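 note: fluorescence intensity change per second fitted from 20 to 320 s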); details: Recombinant KvBeta, NADPH fluorescence decrease slope, 10 min; at 10 µM; stronger effect = lower value
[6] = biological target: Alpha-2C adrenergic receptor (Homo sapiens) (UniProt P18825); assay: compounds altering alpha2C-coupled GIRK flux – cell-based, HEK293 alpha2C/GIRK1/2, thallium flux, primary screen (AID 624;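 active = fluorescence slope after compound addition differing from the mean of all screened samples at 99.7% confidence, in either direction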;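 note: slope of fluorescence ratio to pre-addition baseline per second over 15 to 24 s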); details: thallium flux BTC fluorescence, at 10 µM, actives lie on both sides
Chain of Alpha-2C adrenergic receptor (Homo sapiens) (P18825 whole entry, looked up): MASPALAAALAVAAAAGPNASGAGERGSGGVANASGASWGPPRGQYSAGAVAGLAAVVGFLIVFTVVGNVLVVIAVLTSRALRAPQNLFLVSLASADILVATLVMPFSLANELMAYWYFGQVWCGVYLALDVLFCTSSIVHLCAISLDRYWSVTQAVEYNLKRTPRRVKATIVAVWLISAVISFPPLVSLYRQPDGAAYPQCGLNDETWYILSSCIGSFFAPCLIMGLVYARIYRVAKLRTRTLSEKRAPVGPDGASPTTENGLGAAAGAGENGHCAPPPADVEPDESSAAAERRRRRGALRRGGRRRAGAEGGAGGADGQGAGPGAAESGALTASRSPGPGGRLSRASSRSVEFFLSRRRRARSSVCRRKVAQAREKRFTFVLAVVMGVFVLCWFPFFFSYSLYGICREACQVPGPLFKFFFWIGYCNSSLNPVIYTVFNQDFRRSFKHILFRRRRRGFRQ

[7] = blockers of RIG-like receptor reporter activation – cell-based, Sendai virus stimulus, luciferase, 10K MLSCN set, TLR/RLR signaling modifier project, primary screen (AID 602276;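 active = inhibition at or above 50% at 10 µM; inactive = inhibition below 50%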;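 note: firefly luciferase from ISG56 promoter only with Renilla not read in this screen; 0% = Sendai virus plus DMSO and 100% = medium plus DMSO without virus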); details: HEK293 RL24 IRF3 luciferase reporter, at 10 µM, stronger effect = higher value
[8] = TLR3 IRF3 reporter activation blockers – cell-based, poly I:C stimulus, luciferase, 10K MLSCN set, primary screen (AID 602277;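 active = inhibition of the reporter signal at or above 50%; inactive = inhibition below 50%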); details: HEK293-TLR3 RL24 IRF3 luciferase reporter, at 10 µM, stronger effect = higher value

SMILES | cell count [1] | inhibition [1] | inhibition of aggregation [2] | nuclei count [2] [%] | inhibition [3] | nuclei count [3] [%] | fluorescence slope [4] | NADPH fluorescence slope [5] | slope [6] | inhibition [7] | inhibition [8]
Cc1cccn2c(=O)c3cc(C(=O)N4CCCc5ccccc54)n(C)c3nc12 | 232 | 15.9% (inactive) | 10.9% (inactive) | 98.7 | 29.9% (inactive) | 96 | -0.556 (inactive) | -3.1e-05 (inactive) | 0.00631 (inactive) | 6.77% (inactive) | 17.7% (inactive)
O=C(CC(Cc1ccccc1)C(=O)O)NCCc1ccc2c(c1)OCO2 (centres undefined) | 775 | -6.3% (inactive) | -0.6% (inactive) | 107 | -161% (inactive) | 145 | -0.424 (inactive) | -3.2e-05 (inactive) | 0.00395 (inactive) | -2.67% (inactive) | 23.4% (inactive)
CCOC(=O)Cn1c(S(=O)(=O)Cc2ccccc2)nc2ccccc21 | 811 | 5.5% (inactive) | -22.5% (inactive) | 110 | -135% (inactive) | 127 | -0.579 (inactive) | -1.4e-05 (inactive) | 0.00594 (inactive) | 9.42% (inactive) | 30.4% (inactive)
COc1ccc(-n2nc(C(=O)NCC(=O)NCC3CCCO3)c3ccccc3c2=O)cc1 (centres undefined) | 355 | -1.7% (inactive) | 13.1% (inactive) | 91.3 | -15.9% (inactive) | 100 | -0.435 (inactive) | -1.9e-05 (inactive) | 0.0067 (inactive) | 16.2% (inactive) | 23.6% (inactive)
CCOC(=O)N1CCC(NC(=O)C2CCCN(C(=O)c3cc4sccc4n3C)C2)CC1 (centres undefined) | 762 | -5.8% (inactive) | -4.7% (inactive) | 127 | -71.5% (inactive) | 123 | -0.556 (inactive) | -4.1e-05 (inactive) | 0.00546 (inactive) | 2.87% (inactive) | 25.3% (inactive)
CCn1nnnc1SCC(=O)N1CCOCC1 | 707 | 11.3% (inactive) | -2% (inactive) | 122 | -0.6% (inactive) | 122 | -0.637 (inactive) | 3.1e-06 (inactive) | 0.0034 (inactive) | 14.6% (inactive) | 8.47% (inactive)
O=C(Nc1ccon1)c1cc(-c2ccccc2)nc2ccccc12 | 364 | -8% (inactive) | 22.5% (inactive) | 98.4 | -48.5% (inactive) | 116 | -0.286 (inactive) | -6.3e-05 (inactive) | 0.00497 (inactive) | -24.1% (inactive) | 99.8% (active)
Cc1cccc(-n2nnnc2SCc2csc(-c3ccccc3)n2)c1 | 413 | 2.9% (inactive) | -8.3% (inactive) | 125 | -106% (inactive) | 127 | -0.502 (inactive) | -3.3e-05 (inactive) | 0.00568 (inactive) | 9.28% (inactive) | 6.25% (inactive)
O=C(c1ccc2ccccc2n1)N1CCN(c2ccccc2)CC1 | 874 | 0% (inactive) | -15% (inactive) | 107 | -78.3% (inactive) | 142 | -0.476 (inactive) | 9.7e-06 (inactive) | 0.00614 (inactive) | -18.5% (inactive) | -4.71% (inactive)
CC1CN(C2CCCCC2)c2nc3c(c(=O)[nH]c(=O)n3C)n2C1 (centres undefined) | 234 | -2% (inactive) | -5.5% (inactive) | 77.6 | 4.4% (inactive) | 108 | -0.642 (inactive) | 3.4e-05 (inactive) | 0.00609 (inactive) | 13.1% (inactive) | 40.3% (inactive)
Cn1cccc1Cc1nnc(SCC(N)=O)n1-c1ccc(F)cc1 | 845 | 4.6% (inactive) | 15.1% (inactive) | 102 | -106% (inactive) | 125 | -0.569 (inactive) | -3.1e-05 (inactive) | 0.00615 (inactive) | 10.4% (inactive) | 24.3% (inactive)
COc1cc2c(C#N)c(N3CCN(c4ccccc4OC)CC3)nc(N)c2c(N)n1 | 660 | 0.7% (inactive) | -14.7% (inactive) | 99.8 | -76.6% (inactive) | 109 | -0.178 (inactive) | 1.8e-06 (inactive) | 0.00562 (inactive) | -0.302% (inactive) | -36.5% (inactive)
Cc1ccc2c(c1)-c1c(cnn1CC(=O)Nc1ccccc1N1CCN(C)CC1)CO2 | 521 | -10.8% (inactive) | -22% (inactive) | 66.8 | -3.4% (inactive) | 108 | -0.507 (inactive) | -9e-06 (inactive) | 0.00599 (inactive) | 3.02% (inactive) | 7.29% (inactive)
CCOC(=O)N1CCC(N2C(=O)c3ccccc3C2Nc2cccnc2)CC1 (centres undefined) | 592 | -4.5% (inactive) | -28.1% (inactive) | 100 | -11.7% (inactive) | 117 | -0.6 (inactive) | 4.7e-06 (inactive) | 0.00694 (inactive) | 7.61% (inactive) | -4.54% (inactive)
